# Measured values from article PMC4552634, “A New Set of Chemical Starting Points with Plasmodium falciparum Transmission-Blocking Potential for Antimalarial Drug Discovery” (PLoS ONE, 2015).
# Hit rate of the full screen: of about 13,000 compounds, about 3,200 (25%) showed an effect of 50% or more. This is one part of the list.
# Tested on: P. falciparum stage V gametocytes
# Design: BacTiter-Glo ATP luminescence viability of purified stage V gametocytes in 384-well plates, per cent inhibition versus DMSO
# Details: 48 h, 5 µM; inhibitor
row,Compound,% Inhibition [%]
1,CC1CCC(C[C@@H](C(=O)N[C@@H](CCC(=O)N2CCCCC2)C(=O)Nc2nccs2)[C@H](C(C)C)N(O)C=O)CC1 (stereo partly drawn) [TCMDC-138168],-16.64
2,Cc1ccc(-c2nc3ccccc3o2)cc1NCc1cc(Cc2ccccc2)ccc1O [TCMDC-125705],-21.71
3,Cc1cccc(Cn2ccc3c(N)nc(N)nc32)c1 [TCMDC-137327],54.63
4,CN(C)CCNC(=O)N1CCCN(c2ncnc3cc(-c4ccccc4)sc23)CC1 [TCMDC-134389],-9.14
5,CCc1cc(OC)ccc1C1CCN(CCCCNC(=O)c2ccc(NC(=O)c3ccc(Cl)cc3)cc2)CC1 [TCMDC-138360],-6.372
6,CN(C)CC1c2[nH]c3ccccc3c2CCN1C(=O)Nc1ccc(Cl)c(Cl)c1 (stereo not shown) [TCMDC-139004],3.866
7,O=C(N1CCN(c2cccc(C(F)(F)F)c2)CC1)C(Cl)(Cl)Cl [TCMDC-125655],-5.728
8,COc1ccc(Nc2ncc(OC)c(Nc3ccccc3C(N)=O)n2)cc1N1CCN(C)CC1 [TCMDC-134149],9.949
9,CCC(CCON1C(N)=NC(N)=NC1(C)C)c1ccc(Cl)cc1 (stereo not drawn) [TCMDC-131710],30.1
10,O=C(Nc1ccccc1)N(Cc1ccc(-c2ccc(CNC3CCCC3)cc2)cc1)C1CCN(Cc2ccccc2)CC1 [TCMDC-140602],100.4
11,O=C(NCCCCN1CCN(c2cccc3ccccc23)CC1)c1ccc(NC(=O)c2ccc(Cl)cc2)cc1 [TCMDC-138514],-0.4742
12,Cc1cc(N2CCCC2)nc(Nc2ccc(NC(=O)c3ccccc3)cc2)n1 [TCMDC-124713],-11.14
13,Cc1nc(C)c(CC(=O)Nc2cccc(-c3cccc(-c4nc5ccc(C(F)(F)F)cc5[nH]4)c3)c2)s1 [TCMDC-136995],4.513
14,O=C(NCCN1CCCCC1)c1ccc(CNC(=O)c2ccc(O)c(-c3ccc(Cl)c(Cl)c3)c2)cc1 [TCMDC-140860],-11.08
15,COc1ccc2nccc([C@@H](O)CN3CCC(NS(=O)(=O)c4cc5c(cc4Cl)SCC(=O)N5)CC3)c2c1 [TCMDC-141159],4.839
16,CN1Cc2ccc(NS(=O)(=O)c3ccc(-c4ccoc4)cc3)cc2C1 [TCMDC-141495],67.76
17,Cc1cc(NCCC(=O)Nc2ccccc2)nc(NCCc2cccnc2)n1 [TCMDC-134880],47.41
18,Cc1ccc(NC(=O)NC2CCN(CCCCCNC(=O)/C=C/c3ccc(Cl)c(Cl)c3)CC2)cc1 [TCMDC-135703],-0.844
19,COc1ccc2nccc([C@@H](O)CN3CCC(NCc4cc5oc(=O)n(C)c5cc4F)CC3)c2c1 [TCMDC-141144],-1.57
20,COc1ccccc1CCNc1nc(C)cc(NCCC(=O)NCCOc2ccccc2)n1 [TCMDC-134799],41.79
21,O=C(N[C@@H](Cc1ccccc1)C(=O)NC1CCCCC1)c1ccc(O)c(-c2cccc(C(F)(F)F)c2)c1 [TCMDC-140809],50.49
22,O=C(Nc1ccc(OC(F)(F)F)cc1)NC1CCN(c2ccnc3ccccc23)C1 (stereo not shown) [TCMDC-133583],-30.46
23,COc1ccc2ncc(F)c(CCN3CCC(NCc4cc5c(cn4)OCCS5)CC3)c2c1 [TCMDC-134569],54.76
24,CCCOc1cc(O)c(-c2n[nH]c(C)c2Oc2ccccc2)cc1CC [TCMDC-125714],-75.18

row,Compound,% Inhibition [%]
1,CN1CCC(NCc2cccc(-c3nn(C)c4nc(NC5CCCC5)ncc34)c2)CC1 [TCMDC-134840],110.3
2,O=C(NCCCCN1CCC(c2ccc3c(c2OCCO)CCCC3)CC1)c1ccc(-c2ccc(C(F)(F)F)cc2)cc1 [TCMDC-138714],98.87
3,CCC[C@@H]([C@@H](CC(C)C)C(=O)N[C@@H](CCCN=C(N)NS(C)(=O)=O)C(=O)Nc1nccs1)N(O)C=O [TCMDC-138171],-40.24
4,O=C(NC1CCCC1)c1ccc(N2CCC(NCc3cccc(C(F)(F)F)c3)CC2)cc1 [TCMDC-124644],-9.577
5,N#Cc1ccc(NC(=NC2CCCc3ccccc32)Nc2ccc(-c3ccccc3)cc2)c(O)c1 (stereo not drawn) [TCMDC-140207],-97.78
6,Cc1cc2ncn(-c3nccc(NCc4ccc(F)c(C)c4)n3)c2cc1C [TCMDC-135880],65.21
7,O=C(Nc1ccsc1C(=O)NC1CCCCC1)c1ccc(F)cc1 [TCMDC-123789],-7.21
8,CC1(C)N=C(N)N=C(N)N1OCc1cccs1 [TCMDC-131654],20.54
9,COc1cccc(CN2CCCC(OC(c3ccccc3)c3ccccc3)C2)c1O (stereo not shown) [TCMDC-136385],-25.83
10,O=c1cc(NCCCNCc2scc3c(Cl)cc(C(F)(F)F)nc23)[nH]c2ccccc12 [TCMDC-141146],31.07
11,O=C(NCc1ccc(Cl)cc1)c1ccc(C(=O)NCC2CCCN2CC2CCCCC2)cc1 (stereo not drawn) [TCMDC-136754],-3.385
12,CC[C@H](C)CNC(=O)c1ccc(-c2cccc(CN3CCC(N4CCCC4)CC3)c2)nc1 [TCMDC-134222],28.35
13,Nc1nc(N)c2c(ccc3c2ccn3Cc2ccc(OCc3ccccc3)cc2)n1 [TCMDC-137336],29.32
14,CCCCCCN1CCC(CNCc2cccc([N+](=O)[O-])c2)CC1 [TCMDC-141211],17.53
15,CC1(C)NC(N)=NC(=N)N1OCCCO [TCMDC-131559],-1.825
16,Cc1noc(C)c1-c1ccc2c(Nc3ccccc3N3CCOCC3)c(C(=O)NCc3ccccc3)cnc2c1.Cl [TCMDC-136667],-0.5011
17,CC(C)CNCc1cccc(-c2cccc(CN(CCCN3CCN(C)CC3)C(=O)/C=C/c3ccccc3)c2)c1 [TCMDC-140541],106.7
18,CN1CCC[C@H]1COc1ccc(CN2CC[C@H](NC(=O)c3ccc(Cl)c(Cl)c3)C2)c2ccccc12 [TCMDC-140270],22.59
19,CO/C(=C\C=C\c1cc2cc(Cl)c(Cl)cc2[nH]1)C(=O)NCC(C)(C)CN(C)C [TCMDC-139037],-32.83
20,C[C@H](Cc1ccc(OCCCCCCOc2ccccc2)cc1)NC[C@H](O)c1cccc(Cl)c1 [TCMDC-131552],11.17
21,Cc1cccc2[nH]c(-c3cccc(-c4cccc(NC(=O)COc5ccccc5C(N)=O)c4)c3)nc12 [TCMDC-132130],45.07
22,c1ccc(-c2ccc3c(Nc4ccc5[nH]ncc5c4)ccnc3c2)nc1 [TCMDC-138199],108.3
23,O=C(O)C(F)(F)F.OCC1CCN(Cc2ccc(-c3ccc(-c4nc5cc(C(F)(F)F)ccc5[nH]4)s3)cc2)CC1 [TCMDC-133120],54.7
24,CCCCN(CCCC)CCCCNc1c2ccc(Cl)cc2nc2ccc(OC)cc12 [TCMDC-137460],99.56

row,Compound,% Inhibition [%]
1,c1ccc2c(CNc3ccnc(NCc4cccc5ccccc45)n3)cccc2c1 [TCMDC-131861],43.11
2,OC(CNc1cccc(Cl)c1)Cn1c2ccc(Cl)cc2c2cc(Cl)ccc21 (stereo not shown) [TCMDC-125716],20.85
3,CCCCCCCCN1CCN(CCCCCCNc2c3ccccc3nc3ccccc23)CC1 [TCMDC-138015],122.1
4,Cc1ccc(Nc2nc(C)cc(NC3CCCC3)n2)cc1 [TCMDC-133470],43.93
5,c1cc(Cc2ccc(Nc3c4ccccc4nc4ccccc34)cc2)cc(Nc2c3ccccc3nc3ccccc23)c1 [TCMDC-137793],84.71
6,CC(=O)Nc1ncc(C(=O)Nc2cccc(-c3cccc(-c4nc5ccc(F)cc5[nH]4)c3)c2)s1 [TCMDC-136914],-0.106
7,CNCc1cccc2[nH]c(-c3csc(Cc4cc(Cl)ccc4OCC(C)C)n3)nc12 [TCMDC-132172],92.59
8,COc1cc(Cc2cnc(N)nc2N)ccc1OCc1ccc(F)c(F)c1 [TCMDC-138591],9.532
9,c1nc2nc3c(c(Nc4ccc5c(c4)CCC5)n2n1)CCC3 [TCMDC-123573],-7.89
10,CCCCCN1C(=O)N(c2ccc(Cl)c(Cl)c2)C(N(O)C(=O)Nc2ccc(Cl)c(Cl)c2)C1(C)C (stereo not shown) [TCMDC-124134],67.16
11,Cc1cccc2nc(-c3cccc(-c4cccc(NC(=O)Cc5ccc[n+]([O-])c5)c4)c3)[nH]c12 [TCMDC-136992],24.81
12,O=c1cc(NCCCNCc2cccc(C(F)(F)F)c2Cl)[nH]c2ccccc12 [TCMDC-139421],-19.98
13,CC(C)COc1ccc(Cl)cc1Nc1nc(-c2nc3ccccc3[nH]2)cs1 [TCMDC-137041],2.246
14,CC(C)c1ccc2[nH]c(C(=O)NC3CCC(N4CCCc5ccc(C#N)cc5C4)CC3)cc2c1 (stereo not shown) [TCMDC-133503],-23.75
15,O=C(NCc1cccs1)[C@H](Cc1ccccc1)Nc1ccnc(NCC2CCCCC2)n1 [TCMDC-134708],-6.926
16,NC(N)=Nc1nc(-c2cccc(NC(=O)NCc3cccc4ccccc34)c2)cs1 [TCMDC-139552],11.54
17,O=C(NNC(=O)c1ccc(CCN2CCC(c3nc(COCC(F)(F)F)c(-c4ccc(F)cc4)o3)CC2)cc1)Nc1ccc(Oc2ccccc2)cc1 [TCMDC-131906],-12.54
18,CN(C)CCCn1cncc1-c1ccc2ncnc(Nc3ccc4c(cnn4Cc4ccccc4)c3)c2c1 [TCMDC-138087],-19.79
19,Clc1ccc2c(N3CCCNCC3)ccnc2c1 [TCMDC-124813],-27.2
20,Cc1cc(C)n2nc(C(=O)Nc3cc(C(F)(F)F)ccc3N3CCOCC3)nc2n1 [TCMDC-123614],4.468
21,CC=Cc1cc(Cc2cnc(N)nc2N)cc(CCC)c1OC [TCMDC-137634],-1.983
22,CC1CCCC(Nc2noc(-c3sccc3Br)n2)C1 (stereo not shown) [TCMDC-134184],-4.566
